# Experimental data published in PubChem BioAssay (NCI).
# About 79,000 compounds went through this panel and 15% of them were active in at least one assay; those are over-represented in the sample as a whole. Unmarked numbers belong to inactive results. Active and inactive are the calls of the source. No stated cut-off is given here; in the data, active means growth inhibition above about 70%; inactive means the rest.
# Legend:
# [1] = NCI Yeast Anticancer Drug Screen. Data for the mlh1 strain (AID 171);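 further: 0% = growth of vehicle-treated control cultures of the same strain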; details: S. cerevisiae mlh1 strain growth inhibition, hits give high values
# Procedure, shortened: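 Vehicle-normalised growth inhibition of a repair- or checkpoint-altered yeast strain following compound treatment.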
# [2] = NCI Yeast Anticancer Drug Screen. Data for the sgs1 strain (AID 173);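 further: 0% = growth of vehicle-only control cultures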; details: S. cerevisiae sgs1 mutant, hits give high values
# Procedure, shortened: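 Screen format: yeast with repair or checkpoint alterations, compound exposure, growth read relative to vehicle.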
# [3] = NCI Yeast Anticancer Drug Screen. Data for the mlh1 rad18 strain (AID 175); details: S. cerevisiae mlh1 rad18 strain growth inhibition, hits give high values
# Procedure, shortened: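 Vehicle-treated cultures served as the reference for growth inhibition in a yeast strain carrying DNA damage repair alterations exposed to each compound.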
# [4] = NCI Yeast Anticancer Drug Screen. Data for the rad18 strain (AID 177); details: S. cerevisiae rad18 mutant growth inhibition, hits give high values
# Procedure, shortened: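 Test articles were incubated with altered yeast defective in DNA damage repair. Results are given as inhibition of growth versus vehicle.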
# [5] = NCI Yeast Anticancer Drug Screen. Data for the rad52 strain (AID 147);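 further: 0% = growth of vehicle-treated control cultures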; details: S. cerevisiae rad52 mutant growth inhibition, hits give high values
# Procedure, shortened: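 Vehicle-treated cultures served as the reference for growth inhibition of compound-exposed yeast bearing a DNA repair mutation.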
# [6] = NCI Yeast Anticancer Drug Screen. Data for the wt1 strain (AID 149);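 further: 0% = growth of vehicle-treated wt1 cultures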; details: S. cerevisiae wt1 strain (SPY 50644) growth inhibition, hits give high values
# Procedure, shortened: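 The wt1 strain was treated with compounds, and growth was compared with vehicle-treated cultures to give inhibition.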
# [7] = NCI Yeast Anticancer Drug Screen. Data for the rad50EPP+ strain (AID 151);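 further: 0% = growth of vehicle-treated control cultures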; details: S. cerevisiae rad50 mutant strain, hits give high values
# Procedure, shortened: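 In this screen, rad50EPP+ yeast were exposed to compounds. Growth inhibition was scored against vehicle-treated controls.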
# [8] = NCI Yeast Anticancer Drug Screen. Data for the mgt1 strain (AID 153); details: S. cerevisiae mgt1 mutant growth inhibition, hits give high values
# Procedure, shortened: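 mgt1 strain exposed; growth vs vehicle control recorded as inhibition.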
# [9] = NCI Yeast Anticancer Drug Screen. Data for the rad50 strain (AID 155);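 further: 0% = growth of vehicle-only cultures of the same strain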; details: S. cerevisiae rad50 strain growth inhibition, hits give high values
# Procedure, shortened: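 Cells are treated with compound, grown, and their growth is then scored against vehicle-only cultures of the same repair-deficient yeast strain.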
# [10] = NCI Yeast Anticancer Drug Screen. Data for the mec2-1 strain (AID 157); details: S. cerevisiae mec2-1 strain, hits give high values
# Procedure, shortened: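 Vehicle-treated cultures served as reference for growth inhibition of compound-exposed mec2-1 yeast.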
# [11] = NCI Yeast Anticancer Drug Screen. Data for the sgs1 mgt1 strain (AID 161);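 further: 0% = growth of cultures given vehicle only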; details: S. cerevisiae sgs1 mgt1 strain, hits give high values
# Procedure, shortened: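 Test agents were incubated with a DNA-repair-mutant yeast strain. Growth was then read and compared against vehicle-treated controls.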
# [12] = NCI Yeast Anticancer Drug Screen. Data for the CLN2oe strain (AID 163);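 further: 0% = growth of vehicle-only control cultures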; details: S. cerevisiae CLN2oe strain, hits give high values
# Procedure, shortened: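 Inhibition relative to vehicle-treated yeast is reported. Cells: strain with genetic alteration in cell-cycle control, grown with compound.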
# [13] = NCI Yeast Anticancer Drug Screen. Data for the cln2 rad14 strain (AID 165);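 further: 0% = growth equal to vehicle treated cultures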; details: S. cerevisiae cln2 rad14 strain, hits give high values
# Procedure, shortened: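 Each compound was tested on cln2 rad14 yeast. Inhibition of growth was calculated against vehicle-exposed controls.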
# [14] = NCI Yeast Anticancer Drug Screen. Data for the bub3 strain (AID 167); details: S. cerevisiae bub3 mutant strain, hits give high values
# Procedure, shortened: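 Part of a panel of yeast mutants defective in DNA damage repair or cell cycle regulation. Each strain is grown with compound, and inhibition is calculated relative to solvent-treated cultures.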
# [15] = NCI Yeast Anticancer Drug Screen. Data for the wt2 strain (AID 169);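 further: 0% = growth of vehicle-treated yeast cultures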; details: S. cerevisiae wt2 strain growth inhibition, hits give high values
# Procedure, shortened: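 Inhibition of yeast growth was determined after compound treatment, normalised to controls receiving only vehicle.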
# [16] = at 5.0 µM (retest, dose inferred, filed as 0.5)
# [17] = at 50.0 µM (retest, dose inferred, filed as 5.0)
smiles,measurement,setting,value
CCc1nc2ccc(NCCN(C)C)c3c(=O)c4ccccc4n1c23,growth inhibition,[1]; at 1.2 µM,37%
same,growth inhibition,[1]; at 3.7 µM,38%
same,growth inhibition,[1]; at 11.0 µM,29%
same,growth inhibition,[1]; at 33.0 µM,23%
same,growth inhibition,[1]; at 100.0 µM,40%
same,growth inhibition,[2]; at 1.2 µM,18%
same,growth inhibition,[2]; at 3.7 µM,15%
same,growth inhibition,[2]; at 11.0 µM,28%
same,growth inhibition,[2]; at 33.0 µM,22%
same,growth inhibition,[2]; at 100.0 µM,54%
same,growth inhibition,[3]; [16],14%
same,growth inhibition,[3]; [17],53%
same,growth inhibition,[3]; at 50.0 µM,83.8% (active)
same,growth inhibition,[4]; at 1.2 µM,30%
same,growth inhibition,[4]; at 3.7 µM,42%
same,growth inhibition,[4]; at 11.0 µM,44%
same,growth inhibition,[4]; at 33.0 µM,63%
same,growth inhibition,[4]; at 100.0 µM,80% (active)
CCC1(OC(=O)CN2CCN(CCO)CC2)C(=O)OCc2c1cc1n(c2=O)Cc2cc3ccccc3nc2-1 (stereo unspecified),growth inhibition,[5]; at 1.2 µM,35%
same,growth inhibition,[5]; at 3.7 µM,49%
same,growth inhibition,[5]; at 11.0 µM,70% (active)
same,growth inhibition,[5]; at 33.0 µM,89% (active)
same,growth inhibition,[5]; at 100.0 µM,93% (active)
same,growth inhibition,[6]; at 1.2 µM,9%
same,growth inhibition,[6]; at 3.7 µM,15%
same,growth inhibition,[6]; at 11.0 µM,24%
same,growth inhibition,[6]; at 33.0 µM,13%
same,growth inhibition,[6]; at 100.0 µM,7%
same,growth inhibition,[7]; at 1.2 µM,16%
same,growth inhibition,[7]; at 3.7 µM,17%
same,growth inhibition,[7]; at 11.0 µM,42%
same,growth inhibition,[7]; at 33.0 µM,60%
same,growth inhibition,[7]; at 100.0 µM,82% (active)
same,growth inhibition,[8]; at 1.2 µM,-18%
same,growth inhibition,[8]; at 3.7 µM,-20%
same,growth inhibition,[8]; at 11.0 µM,-19%
same,growth inhibition,[8]; at 33.0 µM,-23%
same,growth inhibition,[8]; at 100.0 µM,-45%
same,growth inhibition,[9]; at 1.2 µM,18%
same,growth inhibition,[9]; at 3.7 µM,57%
same,growth inhibition,[9]; [16],4%
same,growth inhibition,[9]; at 11.0 µM,74% (active)
same,growth inhibition,[9]; at 33.0 µM,88% (active)
same,growth inhibition,[9]; [17],83% (active)
same,growth inhibition,[9]; at 50.0 µM,17.9%
same,growth inhibition,[9]; at 100.0 µM,92% (active)
same,growth inhibition,[10]; at 1.2 µM,-23%
same,growth inhibition,[10]; at 3.7 µM,-19%
same,growth inhibition,[10]; [16],4%
same,growth inhibition,[10]; at 11.0 µM,-12%
same,growth inhibition,[10]; at 33.0 µM,-21%
same,growth inhibition,[10]; [17],-2%
same,growth inhibition,[10]; at 50.0 µM,20.1%
same,growth inhibition,[10]; at 100.0 µM,29%
same,growth inhibition,[11]; [16],-8%
same,growth inhibition,[11]; [17],-10%
same,growth inhibition,[11]; at 50.0 µM,3.05%
same,growth inhibition,[12]; at 1.2 µM,3%
same,growth inhibition,[12]; at 3.7 µM,5%
same,growth inhibition,[12]; at 11.0 µM,2%
same,growth inhibition,[12]; at 33.0 µM,-23%
same,growth inhibition,[12]; at 100.0 µM,-3%
same,growth inhibition,[13]; [16],20%
same,growth inhibition,[13]; [17],17%
same,growth inhibition,[13]; at 50.0 µM,8.9%
same,growth inhibition,[14]; at 1.2 µM,-4%
same,growth inhibition,[14]; at 3.7 µM,1%
same,growth inhibition,[14]; [16],0%
same,growth inhibition,[14]; at 11.0 µM,-10%
same,growth inhibition,[14]; at 33.0 µM,-14%
same,growth inhibition,[14]; [17],3%
same,growth inhibition,[14]; at 50.0 µM,-21.4%
same,growth inhibition,[14]; at 100.0 µM,-30%
same,growth inhibition,[15]; at 1.2 µM,11%
same,growth inhibition,[15]; at 3.7 µM,9%
same,growth inhibition,[15]; at 11.0 µM,14%
same,growth inhibition,[15]; at 33.0 µM,5%
same,growth inhibition,[15]; at 100.0 µM,-4%
same,growth inhibition,[1]; at 1.2 µM,1%
same,growth inhibition,[1]; at 3.7 µM,-5%
same,growth inhibition,[1]; at 11.0 µM,-12%
same,growth inhibition,[1]; at 33.0 µM,-20%
same,growth inhibition,[1]; at 100.0 µM,-13%
same,growth inhibition,[2]; at 1.2 µM,30%
same,growth inhibition,[2]; at 3.7 µM,21%
same,growth inhibition,[2]; at 11.0 µM,26%
same,growth inhibition,[2]; at 33.0 µM,21%
same,growth inhibition,[2]; at 100.0 µM,24%
same,growth inhibition,[3]; [16],-8%
same,growth inhibition,[3]; [17],-1%
same,growth inhibition,[3]; at 50.0 µM,78.3% (active)
same,growth inhibition,[4]; at 1.2 µM,9%
same,growth inhibition,[4]; at 3.7 µM,19%
same,growth inhibition,[4]; at 11.0 µM,6%
same,growth inhibition,[4]; at 33.0 µM,6%
same,growth inhibition,[4]; at 100.0 µM,1%
